Hit rate of the full screen: of about 220,000 compounds, about 3,300 (1.5%) were called active. This is one part of a sample in which actives are shown more often than they occur. Values without a mark were called inactive.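 The calls were made as follows: active = compounds that cut the protein-peptide binding signal by more than 50% relative to plate controls in a single-dose test; inactive = the rest.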
target: Induced myeloid leukemia cell differentiation protein Mcl-1 (Homo sapiens) (UniProt Q07820); experiment: disruptors of Mcl-1 and Noxa BH3 peptide – biochemical, TR-FRET, 1536-well, primary screen (AID 1022); conditions: TR-FRET Mcl-1/Noxa peptide binding, 2 h; at 21.7 µM; active compounds read high;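 also: His-tagged Mcl-1 with rhodamine Noxa BH3 peptide and terbium anti-His antibody; 0% = Mcl-1 plus Noxa peptide wells and 100% = peptide-only wells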
Sequence (Q07820 whole entry, looked up): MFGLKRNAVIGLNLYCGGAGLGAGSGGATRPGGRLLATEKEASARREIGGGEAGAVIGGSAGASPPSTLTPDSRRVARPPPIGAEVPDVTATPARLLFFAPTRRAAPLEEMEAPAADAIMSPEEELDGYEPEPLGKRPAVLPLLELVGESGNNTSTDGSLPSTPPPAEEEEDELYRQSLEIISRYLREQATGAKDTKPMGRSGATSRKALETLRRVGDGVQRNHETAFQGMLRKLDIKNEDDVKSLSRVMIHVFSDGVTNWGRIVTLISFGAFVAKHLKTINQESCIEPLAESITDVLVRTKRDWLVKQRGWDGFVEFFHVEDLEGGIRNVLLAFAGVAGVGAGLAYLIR

| SMILES | inhibition |
| --- | --- |
| Cc1c(-c2cccc(Cl)c2)nc2ccccc2c1C(=O)OCC(=O)N(C)C1CCS(=O)(=O)C1 (centres undefined) | 13.3% |
| Cc1ccnc(N2CCC(C(=O)NC3CCCCCC3)CC2)n1 | -9.93% |
| Cc1ccc(OCC(=O)c2cc(C)n(Cc3ccco3)c2C)c([N+](=O)[O-])n1 | 8.57% |
| COc1ccc2nc(NC(=O)c3ccc(Br)s3)sc2c1 | 15.7% |
| COc1ccc2nc(Nc3nc4ccc(NC(C)=O)cc4s3)sc2c1 | 70.9% (active) |
| COc1ccc2c(CC(=O)OCC(=O)NC(N)=O)coc2c1 | 8.39% |
| CCc1ccc(NC(=O)N[C@H](C(=O)O)C(C)CC)cc1 (some centres undefined) | 16.4% |
| CCC(C)N1C(=S)SC(C)(C)C1N(O)C(=O)NC1CCCCC1 (centres undefined) | -0.12% |
| CSc1sc(C(=O)NC(=O)NCc2cccnc2)c(C)c1-c1ccon1 | -5.48% |
| Cn1c2c(c(=O)n(C)c1=O)C(c1cccc(F)c1)C(C#N)=C(N)O2 (centres undefined) | -5.47% |
| O=C1CCCCC1C(=O)c1ccccc1 (centres undefined) | 95% (active) |
| O=C(NCc1ccc(F)cc1)C1CCC(CNc2c(N3CCOCC3)c(=O)c2=O)CC1 (centres undefined) | -8.83% |
| COC(=O)c1cn(C(=O)c2ccc(Cl)cc2)c2ccccc12 | -1.27% |
| Cc1cc(=O)n2[nH]c(-c3sccc3-n3c(C)ccc3C)cc2n1 | 50.6% (active) |
| Cc1cc(N2CCN(c3ccccc3)CC2)nc(N2CCOCC2)n1 | 14.2% |
| O=S(=O)(c1ccc(Cl)cc1)N1CCCN(c2ccc(C(F)(F)F)cn2)CC1 | 15.1% |
| Fc1ccccc1N=C1Nc2cccc3cccc1c23 | 16.1% |
| COc1cc(/C=N\Nc2nc(-c3cccs3)c(NC(C)=O)s2)ccc1O | 95.2% (active) |
| COCCN1C2=C(COC(C)(C)C2)C(=S)NC1c1ccccc1 (centres undefined) | 1.37% |
| Cc1ccc(-c2csc(-c3cc(C)on3)n2)cc1 | -2.5% |
| C=CCn1c(SCC(=O)CC(=O)OCC)nc2cc(C(=O)N3CCC(C(N)=O)CC3)ccc2c1=O | -5.71% |
| O=c1oc(-c2ccccc2NS(=O)(=O)c2ccc(Cl)cc2)nc2ccccc12 | -43.7% |

| SMILES | inhibition |
| --- | --- |
| COc1ccc(/C=C/C(=O)Nc2ccc(C)cc2)cc1S(=O)(=O)N1CCOCC1 | 8.12% |
| COC(=O)c1cccc(NS(C)(=O)=O)c1 | -15.1% |
| Brc1ccc(CSc2ccc(-c3ccco3)nn2)cc1 | 5.62% |
| O=C(O)c1ccc(NC(=O)c2cn(-c3ccccc3)nc2-c2ccc(Cl)cc2)cc1 | 17.5% |
| O=C(NCc1ccccc1Cl)NC(=O)c1csc([N+](=O)[O-])c1 | -17.3% |
| CC(CO)(CO)NC(=O)c1ccc(=O)[nH]n1 | 4.69% |
| O=C(Nc1ccc(S(=O)(=O)N2CCOCC2)cc1)c1ccc2ncsc2c1 | 15.9% |
| CC(C)(C)NC(=O)Cn1cnc2cc([N+](=O)[O-])ccc2c1=O | 27.1% |
| CN(C)c1cc(-c2ccc(F)cc2)oc(=O)c1Cl | 11.2% |
| Cc1cc(C)n(C(=O)c2ccc(C)c(S(=O)(=O)N3CCOCC3)c2)n1 | 72.5% (active) |
| Cc1ccc(C(=O)NNC2=Nc3cc([N+](=O)[O-])ccc3OC2)cc1 | 8.97% |
| CC(=O)Nc1cc(C(=O)O)ccc1S(=O)(=O)c1ccc(Cl)cc1 | 57.8% (active) |
| COc1ccc(CCNCC(O)Cn2ccc3ccccc32)cc1OC (centres undefined) | 15.7% |
| CCOC(=O)CN(C(=O)COc1nc(-c2ccccc2)cc(C)c1C#N)c1ccc(F)cc1 | 7.27% |
| Cc1c(NC(=O)CN2C(=O)C(=O)N(Cc3ccccc3)C2=O)c(=O)n(-c2ccccc2)n1C | 8.51% |
| COc1ccc(NC(=O)/C(C#N)=C\c2cc(OC)c(OCc3ccc(C(=O)O)cc3)cc2Br)cc1 | 61.8% (active) |
| C/C(=N/Nc1nc(-c2ccccc2)c(CC(=O)O)s1)c1ccccc1 | 55.8% (active) |
| Cc1cc(C(=O)NNC(=O)c2cccc(S(=O)(=O)N3CCOCC3)c2)c2ccccc2n1 | 63.2% (active) |
| Brc1ccc(-c2nnc(-c3ccccc3)o2)o1 | 8.68% |
| Cc1nc2cc3c(cc2s1)OCO3 | 4.53% |
| CCOC(=O)/C=C/CN(C(=O)OC(C)(C)C)S(=O)(=O)N1CC=CC1 | -18% |
| Cc1ccc(SCC(=O)c2sc(-c3ccccc3)nc2C)cc1 | 12% |

| SMILES | inhibition |
| --- | --- |
| O=C(CSc1ncn[nH]1)Nc1nc(-c2cccc([N+](=O)[O-])c2)cs1 | 0.73% |
| CC(C)c1ccc2c(c1)c(SC(C)(C)C)c(CC(C)(C)C(=O)O)n2Cc1ccc(Cl)cc1 | 68.7% (active) |
| CCN(CC)c1ccc(/C=N/NC(=O)c2cnccn2)c(O)c1 | 15.6% |
| O=c1cc(CN2CCN(S(=O)(=O)/C=C/c3ccccc3)CC2)c2ccc(O)cc2o1 | 57.9% (active) |
| Cc1ccc(-c2nn(-c3ccccc3)cc2/C=C/C(=O)Nc2cccc(S(N)(=O)=O)c2)cc1 | 7.42% |
| CCOC(=O)c1cnc2[nH]c3ccccc3n2c1=O | 22% |
| CCO[C@@H]1OC(C(=O)NC2CC2)=C[C@H](C)[C@H]1CCCO | -4.75% |
| O=C(Nc1cccc(C(F)(F)F)c1)c1cnccn1 | 3.57% |
| NCC(=O)c1cccc2ccc[n+]([O-])c12 | 17.5% |
| CC(C)(C)n1cnnc1Sc1ccc([N+](=O)[O-])cn1 | 2.83% |
| COc1ccc(C(=O)C2CCCN(Cc3ccc4nonc4c3)C2)c(C)c1 (centres undefined) | 0.59% |
| CC(=O)N/C(=C\c1ccc(F)cc1)C(=O)NC(Cc1ccccc1)C(=O)O (centres undefined) | -9.17% |
| Cc1ccc2cc(/C=N/NC(=O)[C@@H]3CCCN3)c(Cl)nc2c1 | 5.95% |
| CCOC(=O)c1c(NC(=S)NC)sc2c1CCCC2 | 11.9% |
| O=S(=O)(NCCc1csc(-c2ccccc2)n1)c1cccnc1 | -1.4% |
| C=CCn1c(SCC(=O)Nc2nc3ccccc3s2)nnc1-c1ccccc1O | 8.54% |
| COc1ccc2nc(Nc3nc(-c4ccncc4)cs3)sc2c1 | 43.5% |
| O=C(N/N=C/c1ccco1)c1csc2c1CCCC2 | 5.75% |
| COc1ccc2nc(Nc3nc4cc5c(cc4s3)OCCO5)sc2c1 | -76.2% |
| O=C(/C=C/c1ccc(Cl)c([N+](=O)[O-])c1)c1cccnc1 | 52.5% (active) |
